PubChem BioAssay (NCI)
The panel holds about 83,000 compounds, 20% with a hit somewhere; the sample as a whole holds those more often.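 Compound tested at a single concentration for 48 hours in 96-well plates; a percent growth value below 10 was scored as active.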 Unmarked numbers belong to inactive results. The source made the active and inactive calls.

Legend:
Assay in all cases: NCI-60 one-dose screen, 48 h (100 = growth as untreated, 0 = no growth, -100 = all killed)
Conditions in all cases: 10 µM unless noted
HCT-15 colon = system: HCT-15 colon
HT29 colon = system: HT29 colon
SNB-75 CNS = system: SNB-75 CNS
SNB-19 CNS = system: SNB-19 CNS
U251 CNS = system: U251 CNS
PC-3 prostate = system: PC-3 prostate
SK-MEL-5 melanoma = system: SK-MEL-5 melanoma
UACC-62 melanoma = system: UACC-62 melanoma
LOX IMVI melanoma = system: LOX IMVI melanoma
SK-MEL-28 melanoma = system: SK-MEL-28 melanoma

SMILES | growth (HCT-15 colon) | growth (HT29 colon) | growth (SNB-75 CNS) | growth (SNB-19 CNS) | growth (U251 CNS) | growth (PC-3 prostate) | growth (SK-MEL-5 melanoma) | growth (UACC-62 melanoma) | growth (LOX IMVI melanoma) | growth (SK-MEL-28 melanoma)
Cn1c(O)c(C=NCCN=Cc2c(O)n(C)c(=O)n(C)c2=O)c(=O)n(C)c1=O | 107% | 97.1% | 88.3% | 97.6% | 102% | 90.4% | 98.7% | 84.1% | 93.2% | 109%
O=C(Cn1c(=O)sc2ccccc21)NNS(=O)(=O)c1ccccc1[N+](=O)[O-] | 103% | 99.3% | 83.3% | 103% | 97.9% | 96.2% | 101% | 98.8% | 96.4% | 104%
COCCNC(=O)c1ccc(-c2nc3ccc4[nH]ncc4c3c3c2CCCC3)cc1 | 19.3% | 44.5% | -6.65% (active) | 67.7% | 43.4% | 34.8% | 44.8% | 21.4% | 29.1% | 39.6%
O=C1CC(N2C(=O)/C(=C/C(Cl)=C\c3ccc([N+](=O)[O-])cc3)SC2=S)C(=O)N1c1ccc(Cl)cc1 (stereo not given) | -8.75% (active) | 4.25% (active) | 17.2% | 17.4% | 1.45% (active) | -5.48% (active) | 59.9% | 16.4% | -71.7% (active) | 18.2%
CN1C(=O)/C(=C/c2cn(-c3ccccc3)nc2-c2ccccc2)SC1=S | 103% | 109% | 101% | 100% | 110% | 90.2% | 98% | 86.7% | 89.6% | 105%
CN([O-])c1nc(N(C)[O-])nc(N2CCOCC2)n1.CN([O-])c1nc(N(C)[OH2+])nc(N2CCOCC2)n1.[Fe+3] | 104% [100 µM] | 102% [100 µM] | 96.1% [100 µM] | 108% [100 µM] | 38.7% [100 µM] | 65.9% [100 µM] | 95.5% [100 µM] | 81.6% [100 µM] | 38.9% [100 µM] | -26.4% [100 µM] (active)
C/C(=N/O)c1ccc(F)cc1 | 11.5% | 16.5% | 123% | 87.8% | 83.2% | 75.5% | 89.2% | 78.3% | 69.5% | 126%
O=C1N(Cc2ccccc2Cl)c2ccccc2C12NN=C(c1cccc(Cl)c1)S2 (stereo not given) | 0.214% (active) | 94.4% | 16.7% | 20.9% | -30% (active) | -64.3% (active) | 14.5% | -44.3% (active) | -19.4% (active) | 7.1% (active)
COc1ccc2c(O)c(/C=C3\N=Nc4ccccc43)oc2c1C[C@@H]1CCNC[C@H]1F | 6.86% (active) | 12.3% | 51.1% | 84.1% | 10.1% | 68.3% | 63.9% | 76% | -82.7% (active) | -70.2% (active)
Cc1nc2ncnc(Cl)c2[nH]1 | 100% | 80.9% | 89.1% | 99.7% | 91.3% | 90.5% | 104% | 100% | 97.5% | 115%
Cc1ccc(-c2nc(N3CCNCC3)c3oc(-c4ccccc4)nc3n2)cc1 | -77.7% (active) | -93.8% (active) | 85.4% | 16.7% | -98.2% (active) | -81.5% (active) | 70.9% | 91.3% | -89.1% (active) | -81.3% (active)
COc1cc(-n2cc(-c3cc(O)c(C/C=C(\C)CCC=C(C)C)c(O)c3)nn2)cc2c1O[C@]1(C)CC[C@@H](O)C(C)(C)[C@H]1C2 | -12.2% (active) | -34.6% (active) | 7.34% (active) | 32.5% | 4.31% (active) | 16.2% | -61.4% (active) | -30.2% (active) | -79.9% (active) | 35.7%
C#CCOc1ccc2ncnc(Nc3cccc(NC(=O)C=C)c3)c2c1 | 71.1% | 42.7% | 60.5% | 73.9% | 73.1% | 82.2% | 77.5% | 64.1% | 62.5% | 86.3%
Cc1ccc(CNc2ccc(Cl)cc2NCc2ccc(C)c(O)c2)cc1O | 7.28% (active) | 49.1% | 41.1% | 29.5% | 21.9% | 7.21% (active) | 32.7% | 38.6% | 2.86% (active) | 31.9%
CCN(CC)CCCN1C(=O)c2c(c(C)c3c(oc4cc(O)ccc43)c2C)C1=O | -79.2% (active) | -61.8% (active) | 124% | -82.8% (active) | -88.8% (active) | -67.5% (active) | -97.7% (active) | 95.2% | -93.5% (active) | -85.1% (active)
CC/C(=C(/c1ccc(Cl)cc1)c1ccc(OCCN2CCCC2)cc1)c1ccc(OC)cc1 | 28.1% | 13.7% | 103% | 80.1% | 45.3% | 47.5% | 66% | 96.3% | 68.7% | 85%
COC(=O)c1c2c(c(C)[n+]([O-])c1C)C(=O)C=C(NCc1ccc(OC)cc1)C2=O | -43.9% (active) | 3.5% (active) | -97% (active) | -73.8% (active) | -45.7% (active) | -6.9% (active) | -96.6% (active) | -75.1% (active) | -12% (active) | -6.37% (active)
C=CCn1c(SCC(=O)Nc2ccc(C(=O)/C=C/c3cc4cc(OC)ccc4nc3Cl)cc2)nnc1-c1ccc(Br)cc1 | 84.2% | 73.8% | 74.8% | 78.4% | 82.5% | 68.2% | 82.9% | 72.9% | 82.6% | 99.9%
